Each binder was assayed against AgAbp1 (assay: SPOT peptide array binding signal intensity (averaged, normalized) (arbitrary units (background-subtracted, floor 0; scale differs between SH3 domains)); higher = stronger binding of the SH3 domain to the peptide).
In short: (§1)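 Cellulose membranes carried synthetic 15-mer peptides with cysteines swapped for serines. These were incubated overnight at 4°C with 10 μg/ml of GST-fused SH3 domains from four yeast species in TBS-based blocking buffer. Binding signal, detected with anti-GST antibody and quantified in Genespotter, is the normalized, background-subtracted spot intensity averaged over replicates, in arbitrary units specific to each domain.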
With VKPRQLFPIPLNKVD the “SPOT peptide array binding signal intensity” value was 5.

These binders were tested against AgBbc1 in the same assay as above.
In short: as §1
VKPRQLFPIPLNKVD was tested, and the “SPOT peptide array binding signal intensity” value was ≤ 0.

Each binder was assayed against AgBem1-D1 in the same assay as above.
In short: as §1
VKPRQLFPIPLNKVD was tested, and the “SPOT peptide array binding signal intensity” value was 14.5.

The binders below were run against AgBzz1-D1 in the same assay as above.
In short: as §1
With VKPRQLFPIPLNKVD the “SPOT peptide array binding signal intensity” value was 61.

What follows are binders tested against AgBzz1-D2 in the same assay as above.
In short: as §1
For VKPRQLFPIPLNKVD, the “SPOT peptide array binding signal intensity” value was 40.5.

These binders were tested against AgCyk3 in the same assay as above.
In short: as §1
In the case of VKPRQLFPIPLNKVD, the “SPOT peptide array binding signal intensity” value is reported as ≤ 0.

Each binder was assayed against AgFus1 in the same assay as above.
In short: as §1
With VKPRQLFPIPLNKVD the “SPOT peptide array binding signal intensity” value was 23.

The binders below were run against AgHof1 in the same assay as above.
In short: as §1
VKPRQLFPIPLNKVD was tested, and the “SPOT peptide array binding signal intensity” value was 56.2.

What follows are binders tested against AgHse1 in the same assay as above.
In short: as §1
VKPRQLFPIPLNKVD was tested, and the “SPOT peptide array binding signal intensity” value was 60.5.

These binders were tested against AgLsb1 in the same assay as above.
In short: as §1
For VKPRQLFPIPLNKVD, the “SPOT peptide array binding signal intensity” value was 1600.

The binders below were run against AgLsb4 in the same assay as above.
In short: as §1
In the case of VKPRQLFPIPLNKVD, the “SPOT peptide array binding signal intensity” value is reported as ≤ 0.

Each binder was assayed against AgMyo5 in the same assay as above.
In short: as §1
VKPRQLFPIPLNKVD was tested, and the “SPOT peptide array binding signal intensity” value was 1.

What follows are binders tested against AgNbp2 in the same assay as above.
In short: as §1
With VKPRQLFPIPLNKVD the “SPOT peptide array binding signal intensity” value was 18.

Each binder was assayed against AgRvs167 in the same assay as above.
In short: as §1
For VKPRQLFPIPLNKVD, the “SPOT peptide array binding signal intensity” value was 5.

These binders were tested against AgSho1 in the same assay as above.
In short: as §1
VKPRQLFPIPLNKVD was tested, and the “SPOT peptide array binding signal intensity” value was 8.

What follows are binders tested against AgSla1-D1-D2 in the same assay as above.
In short: as §1
In the case of VKPRQLFPIPLNKVD, the “SPOT peptide array binding signal intensity” value is reported as 1.

Each binder was assayed against AgSla1-D3 in the same assay as above.
In short: as §1
For VKPRQLFPIPLNKVD, the “SPOT peptide array binding signal intensity” value was 8.5.

The binders below were run against CaAbp1-D1 in the same assay as above.
In short: as §1
For VKPRQLFPIPLNKVD, the “SPOT peptide array binding signal intensity” value was 98.

The binders below were run against CaAbp1-D2 in the same assay as above.
In short: as §1
VKPRQLFPIPLNKVD was tested, and the “SPOT peptide array binding signal intensity” value was 43.

These binders were tested against CaBbc1 in the same assay as above.
In short: as §1
VKPRQLFPIPLNKVD was tested, and the “SPOT peptide array binding signal intensity” value was 9.

These binders were tested against CaBem1-D1 in the same assay as above.
In short: as §1
With VKPRQLFPIPLNKVD the “SPOT peptide array binding signal intensity” value was 14.

What follows are binders tested against CaBzz1-D1 in the same assay as above.
In short: as §1
VKPRQLFPIPLNKVD was tested, and the “SPOT peptide array binding signal intensity” value was 110.

Each binder was assayed against CaBzz1-D2 in the same assay as above.
In short: as §1
For VKPRQLFPIPLNKVD, the “SPOT peptide array binding signal intensity” value was 59.

The binders below were run against CaCyk3 in the same assay as above.
In short: as §1
With VKPRQLFPIPLNKVD the “SPOT peptide array binding signal intensity” value was ≤ 0.

What follows are binders tested against CaFus1 in the same assay as above.
In short: as §1
In the case of VKPRQLFPIPLNKVD, the “SPOT peptide array binding signal intensity” value is reported as 138.

Each binder was assayed against CaHof1 in the same assay as above.
In short: as §1
VKPRQLFPIPLNKVD was tested, and the “SPOT peptide array binding signal intensity” value was 2.

What follows are binders tested against CaHse1 in the same assay as above.
In short: as §1
For VKPRQLFPIPLNKVD, the “SPOT peptide array binding signal intensity” value was 3.25.

What follows are binders tested against CaLsb1 in the same assay as above.
In short: as §1
In the case of VKPRQLFPIPLNKVD, the “SPOT peptide array binding signal intensity” value is reported as 0.5.

These binders were tested against CaLsb4 in the same assay as above.
In short: as §1
VKPRQLFPIPLNKVD was tested, and the “SPOT peptide array binding signal intensity” value was 7.

The binders below were run against CaMyo5 in the same assay as above.
In short: as §1
In the case of VKPRQLFPIPLNKVD, the “SPOT peptide array binding signal intensity” value is reported as 1.

The binders below were run against CaNbp2 in the same assay as above.
In short: as §1
VKPRQLFPIPLNKVD was tested, and the “SPOT peptide array binding signal intensity” value was 105.

What follows are binders tested against CaRvs167 in the same assay as above.
In short: as §1
With VKPRQLFPIPLNKVD the “SPOT peptide array binding signal intensity” value was 54.5.

These binders were tested against CaRvs167-3 in the same assay as above.
In short: as §1
VKPRQLFPIPLNKVD was tested, and the “SPOT peptide array binding signal intensity” value was 3.

The binders below were run against CaSho1 in the same assay as above.
In short: as §1
With VKPRQLFPIPLNKVD the “SPOT peptide array binding signal intensity” value was 30.

Each binder was assayed against CaSla1-D1-D2 in the same assay as above.
In short: as §1
For VKPRQLFPIPLNKVD, the “SPOT peptide array binding signal intensity” value was ≤ 0.

Each binder was assayed against CaSla1-D3 in the same assay as above.
In short: as §1
With VKPRQLFPIPLNKVD the “SPOT peptide array binding signal intensity” value was 3.25.

Each binder was assayed against ScAbp1 in the same assay as above.
In short: as §1
VKPRQLFPIPLNKVD was tested, and the “SPOT peptide array binding signal intensity” value was 71.

These binders were tested against ScBbc1 in the same assay as above.
In short: as §1
VKPRQLFPIPLNKVD was tested, and the “SPOT peptide array binding signal intensity” value was ≤ 0.

Each binder was assayed against ScBem1-D1 in the same assay as above.
In short: as §1
VKPRQLFPIPLNKVD was tested, and the “SPOT peptide array binding signal intensity” value was ≤ 0.

These binders were tested against ScBzz1-D1 in the same assay as above.
In short: as §1
For VKPRQLFPIPLNKVD, the “SPOT peptide array binding signal intensity” value was 17.

The binders below were run against ScBzz1-D2 in the same assay as above.
In short: as §1
With VKPRQLFPIPLNKVD the “SPOT peptide array binding signal intensity” value was 135.

Each binder was assayed against ScCyk3 in the same assay as above.
In short: as §1
With VKPRQLFPIPLNKVD the “SPOT peptide array binding signal intensity” value was 3.

What follows are binders tested against ScFus1 in the same assay as above.
In short: as §1
For VKPRQLFPIPLNKVD, the “SPOT peptide array binding signal intensity” value was 11.

Each binder was assayed against ScHof1 in the same assay as above.
In short: as §1
In the case of VKPRQLFPIPLNKVD, the “SPOT peptide array binding signal intensity” value is reported as 3.75.

These binders were tested against ScHse1 in the same assay as above.
In short: as §1
For VKPRQLFPIPLNKVD, the “SPOT peptide array binding signal intensity” value was 196.

Each binder was assayed against ScLsb1 in the same assay as above.
In short: as §1
For VKPRQLFPIPLNKVD, the “SPOT peptide array binding signal intensity” value was 374.

These binders were tested against ScLsb2 in the same assay as above.
In short: as §1
VKPRQLFPIPLNKVD was tested, and the “SPOT peptide array binding signal intensity” value was 201.

These binders were tested against ScLsb3 in the same assay as above.
In short: as §1
For VKPRQLFPIPLNKVD, the “SPOT peptide array binding signal intensity” value was 54.5.

These binders were tested against ScLsb4 in the same assay as above.
In short: as §1
For VKPRQLFPIPLNKVD, the “SPOT peptide array binding signal intensity” value was ≤ 0.

These binders were tested against ScMyo3 in the same assay as above.
In short: as §1
In the case of VKPRQLFPIPLNKVD, the “SPOT peptide array binding signal intensity” value is reported as 2.

What follows are binders tested against ScMyo5 in the same assay as above.
In short: as §1
VKPRQLFPIPLNKVD was tested, and the “SPOT peptide array binding signal intensity” value was 4.

Each binder was assayed against ScNbp2 in the same assay as above.
In short: as §1
With VKPRQLFPIPLNKVD the “SPOT peptide array binding signal intensity” value was 18.

What follows are binders tested against ScPex13 in the same assay as above.
In short: as §1
VKPRQLFPIPLNKVD was tested, and the “SPOT peptide array binding signal intensity” value was 1.5.

Each binder was assayed against ScRvs167 in the same assay as above.
In short: as §1
With VKPRQLFPIPLNKVD the “SPOT peptide array binding signal intensity” value was 48.3.

The binders below were run against ScSho1 in the same assay as above.
In short: as §1
For VKPRQLFPIPLNKVD, the “SPOT peptide array binding signal intensity” value was 139.

The binders below were run against ScSla1-D1-D2 in the same assay as above.
In short: as §1
In the case of VKPRQLFPIPLNKVD, the “SPOT peptide array binding signal intensity” value is reported as 1.5.

What follows are binders tested against ScSla1-D3 in the same assay as above.
In short: as §1
For VKPRQLFPIPLNKVD, the “SPOT peptide array binding signal intensity” value was ≤ 0.

The binders below were run against SpAbp1-D1 in the same assay as above.
In short: as §1
In the case of VKPRQLFPIPLNKVD, the “SPOT peptide array binding signal intensity” value is reported as 29.

The binders below were run against SpBbc1 in the same assay as above.
In short: as §1
VKPRQLFPIPLNKVD was tested, and the “SPOT peptide array binding signal intensity” value was ≤ 0.

These binders were tested against SpBzz1-D1 in the same assay as above.
In short: as §1
With VKPRQLFPIPLNKVD the “SPOT peptide array binding signal intensity” value was 156.

What follows are binders tested against SpBzz1-D2 in the same assay as above.
In short: as §1
In the case of VKPRQLFPIPLNKVD, the “SPOT peptide array binding signal intensity” value is reported as ≤ 0.

These binders were tested against SpCyk3 in the same assay as above.
In short: as §1
With VKPRQLFPIPLNKVD the “SPOT peptide array binding signal intensity” value was ≤ 0.

The binders below were run against SpHof1 in the same assay as above.
In short: as §1
For VKPRQLFPIPLNKVD, the “SPOT peptide array binding signal intensity” value was 11.5.

Each binder was assayed against SpHof1-2 in the same assay as above.
In short: as §1
With VKPRQLFPIPLNKVD the “SPOT peptide array binding signal intensity” value was 5.5.

The binders below were run against SpHof1-3 in the same assay as above.
In short: as §1
With VKPRQLFPIPLNKVD the “SPOT peptide array binding signal intensity” value was 310.

What follows are binders tested against SpHse1 in the same assay as above.
In short: as §1
VKPRQLFPIPLNKVD was tested, and the “SPOT peptide array binding signal intensity” value was 84.5.

Each binder was assayed against SpLsb1 in the same assay as above.
In short: as §1
With VKPRQLFPIPLNKVD the “SPOT peptide array binding signal intensity” value was 133.

Each binder was assayed against SpLsb4 in the same assay as above.
In short: as §1
For VKPRQLFPIPLNKVD, the “SPOT peptide array binding signal intensity” value was 28.5.

The binders below were run against SpMyo1 in the same assay as above.
In short: as §1
In the case of VKPRQLFPIPLNKVD, the “SPOT peptide array binding signal intensity” value is reported as 3.25.

What follows are binders tested against SpNbp2 in the same assay as above.
In short: as §1
With VKPRQLFPIPLNKVD the “SPOT peptide array binding signal intensity” value was 21.5.

The binders below were run against SpPex13 in the same assay as above.
In short: as §1
With VKPRQLFPIPLNKVD the “SPOT peptide array binding signal intensity” value was 6.

The binders below were run against SpRvs167 in the same assay as above.
In short: as §1
With VKPRQLFPIPLNKVD the “SPOT peptide array binding signal intensity” value was 10.

The binders below were run against SpSla1-D1-D2 in the same assay as above.
In short: as §1
In the case of VKPRQLFPIPLNKVD, the “SPOT peptide array binding signal intensity” value is reported as ≤ 0.

The binders below were run against SpSla1-D3 in the same assay as above.
In short: as §1
In the case of VKPRQLFPIPLNKVD, the “SPOT peptide array binding signal intensity” value is reported as ≤ 0.
